Data reported in PubChem BioAssay AID2401 (Southern Research Specialized Biocontainment Screening …, 2010).
Screen size: about 2,200 compounds; about 530 (24%) were called active. Only a sample is shown. Measured potencies and affinities stand elsewhere. Values without a mark were called inactive.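 The calls were made as follows: active = inhibition above a set limit at one or more concentrations of the dose series; inactive = inhibition under that limit at every dose.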

Assay: S. Typhimurium nonspecific reporter signal inhibition – Salmonella Typhimurium, GFP fluorescence, counter-screen for PhoP regulon inhibitor project, dose response (AID 2401);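 also: S. typhimurium with Mg-insensitive nmpC-GFP reporter grown at 10 µM Mg2+; drop in reporter fluorescence reflects general culture growth inhibition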
Conditions: 4 h; series mostly up to 150 µM; inhibition: at the top concentration

First: N=c1n(CCO)c2ccccc2n1Cc1ccc(Cl)cc1
Second: N=c1n(Cc2ccc(Cl)cc2)c2ccccc2n1CC(O)c1ccco1 (stereo not given)
The “inhibition” value of the first is lower: 10.3% for the first, 38.9% for the second.

First: N#CCC1c2ccccc2CCN1C(=O)Nc1ccc(Cl)cc1 (stereo not given)
Second: CN(CC(=O)Nc1ccc(C#N)cc1)Cc1ccc(Cl)cc1
The “inhibition” value of the first is lower: -25.1% for the first, -2.33% for the second.

Going from `N/C(=N\c1nc2ccccc2o1)NC(=O)c1ccccc1F` to `Cc1ccc(-c2nc3ccccc3[nH]2)cc1NC(=S)NC(=O)c1ccccc1Br`, the “inhibition” value rises from -4.05% to 23.6%.

Compared with `Cn1c(-c2ccc(N)cc2)nc2ccccc21`, `Cn1c(NCc2cc(Br)ccc2O)nc2ccccc21` is lower in “inhibition” value: -13.6% for the first, -21.2% for the second.

Going from `CCCCCOc1ccc(NC(=O)C(=O)NCCC2=CCCCC2)cc1` to `COC(=O)c1ccc(NC(=S)NCCc2cccc(C)c2)cc1`, the “inhibition” value rises from -29% to -15.9%.

Going from `CN1/C(=C\C=N\NC(=O)c2ccccc2Br)C(C)(C)c2ccccc21` to `CN1/C(=C/C2CC(=O)N(c3cccc4ccccc34)C2=O)C(C)(C)c2ccccc21` (stereo not given), the “inhibition” value rises from 9.45% to 37.3%.

First: C=CCNC(=O)c1ccc(N(C)S(=O)(=O)c2ccc(OC)cc2)cc1
Second: CC1Cc2ccccc2N1C(=O)COC(=O)c1ccc(S(=O)(=O)N(C)C)cc1 (stereo not given)
The “inhibition” value of the first is higher: -4.35% for the first, -26.3% for the second.

Compared with `CC(=O)Nc1nc(-c2ccc(Cl)cc2)nc(C)c1C(C)=O`, `O=C(c1[nH]ncc1-c1ccc(Cl)cc1)C1CO1` (stereo not given) is lower in “inhibition” value: -23.7% for the first, -25.8% for the second.

Going from `COC(=O)c1ccccc1NC(=O)NCc1ccc2c(c1)OCO2` to `O=C(COc1ccc(Br)cc1Cl)NC(=O)NCc1ccccc1`, the “inhibition” value rises from -23.4% to -5.96%.

First: c1ccc(-c2cnn3nnnc3n2)cc1
Second: CC1=C(C(=O)Nc2cccnc2)C(c2ccccn2)n2nnnc2N1 (stereo not given)
The “inhibition” value of the first is higher: 1.88% for the first, -1.7% for the second.

Compared with `O=C(NCc1cccs1)Nc1cccs1`, `Cc1cccc(C(=O)NC(NCc2ccco2)C(Cl)(Cl)Cl)c1` (stereo not given) is lower in “inhibition” value: -33.1% for the first, -36% for the second.

First: CSc1nnc2c3c4c(sc3nc(-n3nc(C)cc3C)n12)COC(C)(C)C4
Second: CC(=O)c1c(C)[nH]c(C(=O)CSc2nnc(-c3ccco3)n2Cc2ccccc2)c1C
The “inhibition” value of the first is higher: -11.8% for the first, -24.8% for the second.

Going from `CC(C)Cn1cnc2sc3c(c2c1=N)CCCC3` to `NC(=O)c1c(NC(=O)CN2C(=O)CCC2=O)sc2c1CCCCC2`, the “inhibition” value falls from -4.26% to -18.9%.

Going from `COc1cc(/C=C2/SC(=S)N(CC(=O)Nc3cccnc3)C2=O)cc(OC)c1OC` to `C#CC(C)(CC)NC(=O)c1cc(OC)c(OC)c(OC)c1` (stereo not given), the “inhibition” value rises from -45.8% to -28.1%.

First: O=C(NC1CCCCC1)C(c1ccncc1)N(CC1CCCO1)C(=O)C(F)(F)F (stereo not given)
Second: CCOC(=O)/C=C1\SCC(=O)N1CC(=O)NC1CCCCC1
The “inhibition” value of the first is higher: 3.65% for the first, -17.8% for the second.

First: CCn1nnc(-c2ccccc2NC(=O)c2ccc(-n3cnnn3)cc2)n1
Second: CCn1nnc(-c2ccccc2NS(=O)(=O)c2ccc(S(=O)(=O)N3CCCCCC3)cc2)n1
The “inhibition” value of the first is lower: -6.44% for the first, -2.81% for the second.

Compared with `c1ccc(COc2ccccc2CNCc2cccnc2)cc1`, `c1ccc(CNc2ncnc3ccccc23)cc1` is higher in “inhibition” value: -26% for the first, 37.4% for the second.

First: Clc1ccc(OCCCn2ccnc2)c(Br)c1
Second: Clc1cc(Br)ccc1OCCn1ccnc1
The “inhibition” value of the first is higher: 16.8% for the first, 11.8% for the second.

Going from `CCCCNCCCOc1cccc(Cl)c1Cl` to `CC(C)NCCCOc1ccc(Cl)cc1Br`, the “inhibition” value falls from 16.4% to 10.7%.

First: CCN(Cc1ccccc1)C(=O)CN1C(=S)NC(C)(C)CC1C (stereo not given)
Second: OCCN(Cc1ccccc1)Cc1ccc(Cl)cc1
The “inhibition” value of the first is lower: -9.86% for the first, 2.5% for the second.

Compared with `CCOC(=O)Nc1ccc(C)cc1C`, `CCOC(=O)c1c(NC(=O)Nc2ccc(C)cc2)sc2c1CCN(C)C2` is lower in “inhibition” value: -17.9% for the first, -18.4% for the second.

Going from `COC(=O)c1[nH]c2ccc(C)cc2c1NC(=O)Nc1ccc(OC)cc1` to `COC(=O)c1ccc(C)c(NC(=O)CN(c2cc(OC)ccc2OC)S(C)(=O)=O)c1`, the “inhibition” value rises from -17.9% to -12.7%.

Going from `O=C(/C=C/c1cccs1)N1CCN(Cc2ccc3c(c2)OCO3)CC1` to `S=C(c1ccc2c(c1)OCO2)N1CCCC1`, the “inhibition” value rises from -15.1% to 15%.

Compared with `O=C(Nc1cccc2ccccc12)c1ccc(Cn2cc(Cl)cn2)cc1`, `O=C(Nc1cnn(Cc2ccc(F)cc2)c1)c1cnccn1` is lower in “inhibition” value: 0.25% for the first, -15.5% for the second.

First: NC(=O)c1cnn(Cc2ccc(Cl)cc2)c1N
Second: OCCNc1ccc(Cl)cc1
The “inhibition” value of the first is lower: -17.2% for the first, -4.09% for the second.

First: CN(C)c1ccnc(Oc2ccc(F)cc2)c1C#N
Second: COc1ccc(-c2csc(NCc3ccco3)n2)cc1
The “inhibition” value of the first is lower: -16.6% for the first, 16.3% for the second.

Compared with `COc1ccc(CN=C2Nc3ccccc3CS2)cc1`, `COc1ccc(Nc2nc(NCc3ccco3)nc(N/N=C/c3ccccc3Cl)n2)cc1` is higher in “inhibition” value: -0.21% for the first, 10.1% for the second.

Compared with `Fc1ccc(-c2n[nH]c(=S)n2/N=C/c2c[nH]c3ccccc23)cc1`, `CCCCn1c(/N=C/c2c[nH]c3ccccc23)nc2ccccc21` is higher in “inhibition” value: 12.6% for the first, 19.1% for the second.

First: O=C(N/N=C/c1cn(-c2ccccc2)nc1-c1ccc(F)cc1)c1ccc2c(c1)OCO2
Second: Cc1ccc(OCc2nnc(SCC(=O)Nc3ccc4c(c3)OCO4)n2C)cc1
The “inhibition” value of the first is higher: 24.5% for the first, -6.69% for the second.

First: Cc1cc(=O)[nH]c(N/N=C/c2c[nH]c3ccccc23)n1
Second: O=c1cc(O)nc(SCc2ccccc2Cl)[nH]1
The “inhibition” value of the first is lower: -27.2% for the first, -18.8% for the second.

First: Cc1c(NS(=O)(=O)c2ccccc2)c(=O)n(-c2ccccc2)n1C
Second: Cc1c(NS(=O)(=O)c2ccc(N(C)C3CCCCC3)c([N+](=O)[O-])c2)c(=O)n(-c2ccccc2)n1C
The “inhibition” value of the first is lower: -18.6% for the first, -2.79% for the second.

Compared with `Cc1ccc2nc(SCC(=O)NCc3ccco3)[nH]c2c1`, `Cc1ccc2[nH]c3c(NCc4ccco4)ncnc3c2c1` is lower in “inhibition” value: 0.53% for the first, -14.2% for the second.

Compared with `Cc1cccc(Nc2nnc(SCC(=O)NC3CCCc4ccccc43)s2)c1` (stereo not given), `Cc1cccc(C)c1Nc1nnc(SCC(=O)Nc2sccc2C#N)s1` is higher in “inhibition” value: -3.06% for the first, 1.76% for the second.

First: Nc1cc(Br)c(N)c(Br)c1
Second: N#C/C=C(/N)c1ccc(Br)cc1
The “inhibition” value of the first is lower: -3.53% for the first, 8.99% for the second.

Compared with `CC(=O)Nc1c(O)nc(SCC(=O)N2CCN(c3ccc(F)cc3)CC2)[nH]c1=O`, `Cc1[nH]c2ccccc2c1C(c1ccncc1)N1CCN(c2ccc(F)cc2)CC1` (stereo not given) is higher in “inhibition” value: -33.4% for the first, 34.4% for the second.

First: CCOC(=O)CNS(=O)(=O)c1c(C)noc1C
Second: CCOC(=O)Cn1nnnc1C(C(C)C)N(Cc1cccs1)Cc1cc2cc(C)ccc2[nH]c1=O (stereo not given)
The “inhibition” value of the first is lower: -21.7% for the first, -3.99% for the second.

Compared with `Cc1ccc(-n2nnnc2SCC(=O)Nc2ncc(Cc3ccccc3Cl)s2)cc1`, `Cc1ccc(-c2nc(NCc3cccnc3)c3ccccc3n2)cc1` is higher in “inhibition” value: -23.2% for the first, 8.39% for the second.

Going from `Cc1ccc([N+](=O)[O-])cc1-c1ccc(/C=C(\C#N)c2[nH]nc(N)c2C#N)o1` to `COc1ccc(-c2cn[nH]c2-c2ccc(OCc3ccc([N+](=O)[O-])cc3)cc2O)cc1`, the “inhibition” value rises from -2.4% to 17.3%.

First: Cc1ccc2cc(CN(CCO)Cc3nnnn3Cc3ccc(F)cc3)c(=O)[nH]c2c1
Second: Cc1cc(C)cc(CC(Cc2nc3ccccc3[nH]2)c2nc3ccccc3[nH]2)c1 (stereo not given)
The “inhibition” value of the first is lower: -11.4% for the first, 0.65% for the second.

Going from `Cc1cc(/C=N/NC(N)=S)c(C)n1-c1ccc(Cl)c(Cl)c1` to `COC(=O)C(C)N1C(=O)S/C(=C\c2cc(C)n(-c3ccccn3)c2C)C1=O` (stereo not given), the “inhibition” value falls from -8.78% to -20.4%.

Compared with `Cc1ccc(/C=C/c2nnc(-c3ccc(C)cc3)o2)cc1`, `COc1ccc(S(=O)(=O)n2ccc(-c3ccc(OCCN(C)c4ccccn4)cc3)n2)cc1` is lower in “inhibition” value: 6.49% for the first, -26.2% for the second.

Compared with `O=C1c2ccccc2C(=O)N1CCCc1nc2ccccc2c(=O)n1Cc1ccco1`, `O=C1c2ccccc2C(=O)N1CCCc1nc(-c2ccccn2)no1` is higher in “inhibition” value: -27.4% for the first, 11.4% for the second.

Going from `CCn1c(=O)c2c(O)cc(=O)oc2c2ccccc21` to `Cc1nc2ccccc2n1CC(=O)N/N=C\C=C\c1ccccc1`, the “inhibition” value falls from -11% to -17.8%.

Compared with `CCOC(=O)C1=C(c2ccccc2)NC(SC)=C(C#N)C1c1ccco1` (stereo not given), `CCOC(=O)/C(=C/C=C/c1ccccc1)NC(=O)c1ccccc1` is higher in “inhibition” value: -18.8% for the first, -13.2% for the second.

Compared with `CC1OC(Nc2cccc3ccccc23)C(O)C(O)C1O` (stereo not given), `Oc1ccccc1Nc1nc(NCc2ccco2)c2ccccc2n1` is higher in “inhibition” value: -28.1% for the first, 33.4% for the second.

First: c1ccc(CN2CCN(c3nc(NCc4ccco4)c4ccccc4n3)CC2)cc1
Second: O=C1CC(N2CCN(Cc3ccccc3)CC2)C(=O)N1c1ccccc1 (stereo not given)
The “inhibition” value of the first is higher: 10.5% for the first, -12.2% for the second.

First: COc1ccc(S(=O)(=O)n2nc(OC(=O)c3cccs3)cc2N)cc1
Second: O=C(CN(c1ccc(F)cc1)S(=O)(=O)c1ccc2c(c1)OCCO2)NCc1cccnc1
The “inhibition” value of the first is higher: 2.91% for the first, -9.61% for the second.

Compared with `CCC(CC)c1nnc(NC(=O)Oc2ccccc2)s1`, `COCCn1c(-c2ccccc2F)n[nH]c1=S` is higher in “inhibition” value: -6.28% for the first, 8.43% for the second.

First: CCOc1cccc(CNc2ccc(O)cc2)c1OCc1ccc(Cl)cc1Cl
Second: CCOc1ccc(/C(O)=C2\C(=O)C(=O)N(CCN(C)C)C2c2cccc(OC)c2OC)cc1Cl (stereo not given)
The “inhibition” value of the first is lower: -17.2% for the first, -12.7% for the second.

First: BrC(=C\c1ccccc1)/C=N/N1CCN(c2ccccn2)CC1
Second: Cc1cccc2cc(C#N)c(N3CCN(C)CC3)nc12
The “inhibition” value of the first is lower: 9.97% for the first, 32.9% for the second.

Going from `CCOC(=O)N1CCN(c2nc(C)c3c(n2)CCCC3=O)CC1` to `COc1ccc(C(=O)N2CCN(C(=O)c3ccco3)CC2)cc1OC`, the “inhibition” value rises from -44.6% to 7.5%.

Going from `CC(C)(C)C1CCc2c(sc(NC(=O)c3cccs3)c2C(=O)N2CCCCC2)C1` (stereo not given) to `O=C(CN1CCCCCC1)Nc1cccc(Br)c1`, the “inhibition” value falls from 19.4% to -13.7%.

First: CCCCCOC(=O)C1=C(C)Nc2nnnn2C1c1ccc(OC)c(OC)c1OC (stereo not given)
Second: CCCNC(=O)COC(=O)CCC(=O)c1ccc(F)cc1
The “inhibition” value of the first is lower: -24.2% for the first, -5.02% for the second.

Going from `O=C(CSc1ccc2c(c1)OCCO2)NCCc1ccc(Cl)cc1Cl` to `Cc1cc(C(=O)N/N=C/C=C/c2ccc3c(c2)OCO3)n[nH]1`, the “inhibition” value rises from -35.5% to -14.9%.

Going from `Oc1ccc(C=Nc2ccc3ncccc3c2)c(O)c1` to `Oc1ccc(C=Nc2cccc3ncccc23)c(O)c1`, the “inhibition” value falls from 33.2% to -31.8%.

First: CC1=NN(c2ccc(Cl)cc2)C(=O)C1C(c1cccc(O)c1)c1c(C)[nH]n(-c2ccc(Cl)cc2)c1=O (stereo not given)
Second: O=C(N/N=C/c1cccn1-c1ccc([N+](=O)[O-])cc1)C(O)c1ccccc1 (stereo not given)
The “inhibition” value of the first is lower: 16.4% for the first, 24.9% for the second.

Compared with `O=C(Nn1c(O)c(C=C2N=c3ccccc3=N2)sc1=S)c1ccc(Cl)cc1`, `Cc1cc(C(=O)N/N=C/c2cccc([N+](=O)[O-])c2O)n[nH]1` is higher in “inhibition” value: -14.3% for the first, -8.52% for the second.

In the case of `CCN1C(=O)/C(=C/N2CC(C)CC(C)C2)SC1=S` (stereo not given), the “inhibition” value is reported as -18.2%.
